Results filed as inconclusive are left out. Activity calls are given as the source filed them. Rule for the calls: active = hit-call score of the fitted dose curve at least 0.9, where 1 is the maximum; inconclusive = response in the unintended direction; inactive = score below 0.9.
What was measured:
[1] = Tanguay_ZF_120hpf_PFIN_legacy: (Legacy) Oregon State University Tanguay Lab 120 Hour Post-fertilization zebrafish Assay for Pectoral Fin Malformation (AID 2283648);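 note: each larva judged yes or no for fin defect by brightfield with dead larvae skipped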
Method in brief: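 5D WT zebrafish; pronase dechorionation 4 hpf; 1 embryo/well at 6 hpf; static exposure to 120 hpf, 28C, sealed, foil-covered; final DMSO 0.64% v/v; 5 uM trimethyltin chloride positive control; fin defect scored yes/no.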

[2] = Tanguay_ZF_120hpf_CFIN_legacy: (Legacy) Oregon State University Tanguay Lab 120 Hour Post-fertilization zebrafish Assay for Caudal Fin Malformation (AID 2283649)
Method in brief: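 Embryos were collected from Tropical 5D wild-type adults and dechorionated at 4 hpf. At 6 hpf each was exposed, one per well, at 0.64% DMSO and 28C. At 120 hpf fin morphology was scored; dead embryos were excluded.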

[3] = Tanguay_ZF_120hpf_PIG_legacy: (Legacy) Oregon State University Tanguay Lab 120 Hour Post-fertilization zebrafish Assay for Pigmentation Malformation (AID 2283650)
Method in brief: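 Pronase dechorionation at 4 hpf; embryos plated at 6 hpf, one per well; static exposure, sealed and foil-covered, 28C, to 120 hpf; pigmentation read by brightfield, binary; DMSO 0.64% baseline, 5uM trimethyltin chloride positive control.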

[4] = Tanguay_ZF_120hpf_CIRC_legacy: (Legacy) Oregon State University Tanguay Lab 120 Hour Post-fertilization zebrafish Assay for Circulatory Malformation (AID 2283651)
Method in brief: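 Dechorionated wild-type 5D zebrafish embryos, one per well, statically exposed from 6 to 120 hpf at 28C with 0.64% DMSO; circulatory malformation scored present/absent by brightfield microscopy at 120 hpf, dead embryos excluded.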

[5] = Tanguay_ZF_120hpf_SWIM_legacy: (Legacy) Oregon State University Tanguay Lab 120 Hour Post-fertilization zebrafish Assay for Swim Bladder Malformation (AID 2283654);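 note: swim bladder malformation in each larva scored yes or no under brightfield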
Method in brief: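 Embryos lacking chorions were exposed individually and statically to test chemical from 6 to 120 hpf at 28C, with 0.64% DMSO as vehicle. At 120 hpf, swim bladder malformation was recorded as present or absent by brightfield microscopy.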

[6] = Tanguay_ZF_120hpf_TRUN_legacy: (Legacy) Oregon State University Tanguay Lab 120 Hour Post-fertilization zebrafish Assay for Truncated Body (AID 2283655)
Method in brief: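 5D wild-type larvae; pronase dechorionation; static exposure 6→120 hpf, 28C; DMSO 0.64% final; 5uM trimethyltin chloride positive control. Readout: presence/absence of truncated body, analyzed relative to DMSO.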

[7] = Tanguay_ZF_120hpf_NC_legacy: (Legacy) Oregon State University Tanguay Lab 120 Hour Post-fertilization zebrafish Assay for Notochord and Tail Malformation (AID 2283656)
Method in brief: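 Dechorionated Tropical 5D wild-type zebrafish embryos, one per well from 6 hpf, statically exposed to 120 hpf at 28C in 0.64% DMSO final. Notochord distortion scored present/absent by brightfield; dead embryos excluded.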

[8] = Tanguay_ZF_120hpf_TR_legacy: (Legacy) Oregon State University Tanguay Lab 120 Hour Post-fertilization zebrafish Assay for Touch Response (AID 2283667)
Method in brief: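 5D WT embryos; static exposure to 120 hpf, 28C, sealed/dark; DMSO 0.64% v/v final. TR scored present/absent; dead embryos excluded. Pos ctrl 5uM trimethyltin chloride.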

Measured: outcome

O=C(O)c1ccc([N+](=O)[O-])cc1
inactive: all assays above

From PubChem BioAssay (EPA / NIEHS)
